Experiments:
Assay in all cases: DAPPL (digital affinity profiling via proximity ligation, sequencing); 10 mM Tris-HCl pH 7.5, 50 mM NaCl, 1 mM DTT, 4% glycerol, room temperature, 30 min; GST-TFs on glutathione beads, 16-mer random dsDNA library, 0.1% formaldehyde crosslink after washing; high values mean tight binding
Conditions in all cases: protein: recombinant; tags: N-terminal GST; dsDNA, one strand shown
FLI1 = molecular target: T1, FLI1 (Homo sapiens, UniProt Q01543 1-452)
T1 sequence: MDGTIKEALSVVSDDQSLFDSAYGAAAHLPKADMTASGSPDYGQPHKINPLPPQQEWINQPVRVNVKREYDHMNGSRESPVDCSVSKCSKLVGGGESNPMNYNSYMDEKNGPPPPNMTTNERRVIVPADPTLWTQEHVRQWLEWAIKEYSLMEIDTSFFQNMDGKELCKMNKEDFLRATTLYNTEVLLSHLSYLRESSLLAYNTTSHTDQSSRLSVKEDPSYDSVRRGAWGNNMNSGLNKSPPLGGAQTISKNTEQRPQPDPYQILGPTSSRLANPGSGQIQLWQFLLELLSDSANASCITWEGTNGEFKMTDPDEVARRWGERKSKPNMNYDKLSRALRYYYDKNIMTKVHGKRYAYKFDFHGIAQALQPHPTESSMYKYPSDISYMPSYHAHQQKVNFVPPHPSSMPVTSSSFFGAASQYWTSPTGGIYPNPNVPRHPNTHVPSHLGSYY
Method in brief: (§1)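 Binding signal is each hexamer's read frequency for a factor divided by its frequency in the tag-only sample. The factors were GST-fused human transcription factors from yeast, captured on glutathione beads, DNA-barcoded and pooled with that sample. Pools were incubated with 200 nmole of a random double-stranded 16-mer DNA library in Tris/NaCl/DTT/glycerol buffer at room temperature for 30 min, then washed, crosslinked with 0.1% formaldehyde, proximity-ligated with BsaI/T4 ligase (1 h, 37 °C), PCR-amplified and sequenced on an Illumina NextSeq500.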

ELK1 = molecular target: T2, ELK1 (Homo sapiens, UniProt P19419 1-428)
T2 sequence: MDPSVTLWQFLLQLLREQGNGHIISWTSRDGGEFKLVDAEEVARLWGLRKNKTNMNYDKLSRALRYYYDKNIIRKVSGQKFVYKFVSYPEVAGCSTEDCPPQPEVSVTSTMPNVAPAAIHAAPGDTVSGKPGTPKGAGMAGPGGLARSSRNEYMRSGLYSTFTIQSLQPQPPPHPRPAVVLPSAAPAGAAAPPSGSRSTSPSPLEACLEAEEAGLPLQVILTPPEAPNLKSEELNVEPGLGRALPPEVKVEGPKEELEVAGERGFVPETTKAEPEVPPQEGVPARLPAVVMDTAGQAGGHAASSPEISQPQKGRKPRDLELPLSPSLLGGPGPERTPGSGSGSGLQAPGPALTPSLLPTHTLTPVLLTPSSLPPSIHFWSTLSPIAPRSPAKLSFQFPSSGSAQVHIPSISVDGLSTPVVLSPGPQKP
Method in brief: as §1

GABPA = molecular target: T3, GABPA (Homo sapiens, UniProt Q06546 1-454)
T3 sequence: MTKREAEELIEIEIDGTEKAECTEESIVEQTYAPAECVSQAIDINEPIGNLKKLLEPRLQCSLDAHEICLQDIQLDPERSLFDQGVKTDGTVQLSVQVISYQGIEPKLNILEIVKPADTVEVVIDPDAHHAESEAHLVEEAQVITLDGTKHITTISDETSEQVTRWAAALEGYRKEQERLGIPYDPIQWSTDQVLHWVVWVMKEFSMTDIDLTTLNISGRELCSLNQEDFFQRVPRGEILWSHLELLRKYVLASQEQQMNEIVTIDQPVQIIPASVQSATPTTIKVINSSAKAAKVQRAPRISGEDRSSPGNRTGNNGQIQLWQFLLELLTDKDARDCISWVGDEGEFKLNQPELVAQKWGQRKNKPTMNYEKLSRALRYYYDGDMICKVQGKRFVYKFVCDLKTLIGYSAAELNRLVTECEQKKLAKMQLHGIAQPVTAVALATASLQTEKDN
Method in brief: as §1

ERG = molecular target: T4, ERG (Homo sapiens, UniProt P11308 1-479)
T4 sequence: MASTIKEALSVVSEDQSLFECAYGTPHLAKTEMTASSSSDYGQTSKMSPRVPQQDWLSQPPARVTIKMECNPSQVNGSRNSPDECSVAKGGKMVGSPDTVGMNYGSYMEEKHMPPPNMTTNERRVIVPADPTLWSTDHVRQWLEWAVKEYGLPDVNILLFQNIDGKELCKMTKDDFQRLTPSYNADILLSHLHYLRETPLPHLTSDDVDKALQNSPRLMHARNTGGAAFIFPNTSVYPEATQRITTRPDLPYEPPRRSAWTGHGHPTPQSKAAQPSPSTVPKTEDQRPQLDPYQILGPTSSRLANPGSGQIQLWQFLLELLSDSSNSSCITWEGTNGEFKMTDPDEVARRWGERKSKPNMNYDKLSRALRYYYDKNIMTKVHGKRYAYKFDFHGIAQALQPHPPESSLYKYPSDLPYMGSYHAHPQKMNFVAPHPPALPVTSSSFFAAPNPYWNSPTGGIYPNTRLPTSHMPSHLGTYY
Method in brief: as §1

ELF1 = ELF1 (Homo sapiens, UniProt P32519 1-619)
Method in brief: as §1

EHF = molecular target: T5, EHF (Homo sapiens, UniProt Q9NZC4 1-300)
T5 sequence: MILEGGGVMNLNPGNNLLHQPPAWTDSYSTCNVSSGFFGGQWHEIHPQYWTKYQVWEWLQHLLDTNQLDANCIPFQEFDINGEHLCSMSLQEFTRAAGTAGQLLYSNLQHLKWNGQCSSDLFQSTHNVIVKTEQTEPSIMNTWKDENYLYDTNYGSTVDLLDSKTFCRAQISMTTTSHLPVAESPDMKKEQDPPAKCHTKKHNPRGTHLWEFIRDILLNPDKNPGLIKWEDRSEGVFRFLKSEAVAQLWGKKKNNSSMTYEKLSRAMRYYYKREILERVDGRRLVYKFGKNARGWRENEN
Method in brief: as §1

SPI1 = SPI1 (Homo sapiens, UniProt P17947 1-270)
Method in brief: as §1

SPIB = SPIB (Homo sapiens, UniProt Q01892 1-262)
Method in brief: as §1

ELK3 = molecular target: T6, ELK3 (Homo sapiens, UniProt P41970 1-407)
T6 sequence: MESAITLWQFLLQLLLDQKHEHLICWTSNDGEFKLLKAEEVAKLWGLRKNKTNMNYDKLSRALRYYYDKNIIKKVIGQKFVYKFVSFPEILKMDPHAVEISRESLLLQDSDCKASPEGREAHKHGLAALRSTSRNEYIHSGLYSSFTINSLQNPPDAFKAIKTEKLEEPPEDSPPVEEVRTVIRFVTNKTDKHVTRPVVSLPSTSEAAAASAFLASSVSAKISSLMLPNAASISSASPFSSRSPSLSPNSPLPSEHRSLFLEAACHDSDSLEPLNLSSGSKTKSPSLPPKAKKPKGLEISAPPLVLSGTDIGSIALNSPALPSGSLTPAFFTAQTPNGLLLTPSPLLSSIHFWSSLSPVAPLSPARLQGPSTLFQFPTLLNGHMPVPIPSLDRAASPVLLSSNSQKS
Method in brief: as §1

Sequence of SPIB (Q01892 whole entry): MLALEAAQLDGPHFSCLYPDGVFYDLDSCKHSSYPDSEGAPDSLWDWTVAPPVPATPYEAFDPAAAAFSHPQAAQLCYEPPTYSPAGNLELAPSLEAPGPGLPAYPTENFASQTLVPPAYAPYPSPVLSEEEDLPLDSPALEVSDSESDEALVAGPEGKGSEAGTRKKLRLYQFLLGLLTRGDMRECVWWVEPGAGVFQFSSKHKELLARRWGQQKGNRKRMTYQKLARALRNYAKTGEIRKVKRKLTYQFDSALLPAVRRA
Sequence of ELF1 (P32519 whole entry): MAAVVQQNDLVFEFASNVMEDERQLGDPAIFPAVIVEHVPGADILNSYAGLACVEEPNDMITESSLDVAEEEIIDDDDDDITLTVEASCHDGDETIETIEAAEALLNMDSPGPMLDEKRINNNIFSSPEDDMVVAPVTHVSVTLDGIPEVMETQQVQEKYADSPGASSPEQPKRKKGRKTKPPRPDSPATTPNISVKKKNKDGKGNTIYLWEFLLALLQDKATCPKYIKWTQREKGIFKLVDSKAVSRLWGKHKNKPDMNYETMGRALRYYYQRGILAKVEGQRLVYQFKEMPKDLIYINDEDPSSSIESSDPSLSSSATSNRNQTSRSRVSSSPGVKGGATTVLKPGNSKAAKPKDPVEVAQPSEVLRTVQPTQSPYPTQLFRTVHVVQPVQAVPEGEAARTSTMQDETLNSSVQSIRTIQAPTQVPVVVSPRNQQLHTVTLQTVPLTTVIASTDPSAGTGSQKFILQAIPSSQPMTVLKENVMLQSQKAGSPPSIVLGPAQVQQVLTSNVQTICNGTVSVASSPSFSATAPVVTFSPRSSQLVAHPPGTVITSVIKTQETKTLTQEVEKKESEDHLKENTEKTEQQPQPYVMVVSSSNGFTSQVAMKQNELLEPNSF

TTTCTC
binding signal (FLI1): 1.64 fold enrichment (6-mer frequency, TF over GST control)
binding signal (ELK1): 1.66 fold enrichment (6-mer frequency, TF over GST control)
binding signal (GABPA): 1.58 fold enrichment (6-mer frequency, TF over GST control)
binding signal (ERG): 1.54 fold enrichment (6-mer frequency, TF over GST control)
binding signal (ELF1): 1.62 fold enrichment (6-mer frequency, TF over GST control)
binding signal (EHF): 1.59 fold enrichment (6-mer frequency, TF over GST control)
binding signal (SPI1): 1.7 fold enrichment (6-mer frequency, TF over GST control)
binding signal (SPIB): 1.63 fold enrichment (6-mer frequency, TF over GST control)
binding signal (ELK3): 1.46 fold enrichment (6-mer frequency, TF over GST control)

TCTGGC
binding signal (FLI1): 1.36 fold enrichment (6-mer frequency, TF over GST control)
binding signal (ELK1): 1.26 fold enrichment (6-mer frequency, TF over GST control)
binding signal (GABPA): 1.29 fold enrichment (6-mer frequency, TF over GST control)
binding signal (ERG): 1.27 fold enrichment (6-mer frequency, TF over GST control)
binding signal (ELF1): 1.14 fold enrichment (6-mer frequency, TF over GST control)
binding signal (EHF): 1.22 fold enrichment (6-mer frequency, TF over GST control)
binding signal (SPI1): 1.25 fold enrichment (6-mer frequency, TF over GST control)
binding signal (SPIB): 1.09 fold enrichment (6-mer frequency, TF over GST control)
binding signal (ELK3): 1.18 fold enrichment (6-mer frequency, TF over GST control)

ACCCTT
binding signal (FLI1): 1.3 fold enrichment (6-mer frequency, TF over GST control)
binding signal (ELK1): 1.23 fold enrichment (6-mer frequency, TF over GST control)
binding signal (GABPA): 1.23 fold enrichment (6-mer frequency, TF over GST control)
binding signal (ERG): 1.19 fold enrichment (6-mer frequency, TF over GST control)
binding signal (ELF1): 1.16 fold enrichment (6-mer frequency, TF over GST control)
binding signal (EHF): 1.18 fold enrichment (6-mer frequency, TF over GST control)
binding signal (SPI1): 1.21 fold enrichment (6-mer frequency, TF over GST control)
binding signal (SPIB): 1.19 fold enrichment (6-mer frequency, TF over GST control)
binding signal (ELK3): 1.2 fold enrichment (6-mer frequency, TF over GST control)

CTTTTC
binding signal (FLI1): 1.44 fold enrichment (6-mer frequency, TF over GST control)
binding signal (ELK1): 1.51 fold enrichment (6-mer frequency, TF over GST control)
binding signal (GABPA): 1.34 fold enrichment (6-mer frequency, TF over GST control)
binding signal (ERG): 1.43 fold enrichment (6-mer frequency, TF over GST control)
binding signal (ELF1): 1.38 fold enrichment (6-mer frequency, TF over GST control)
binding signal (EHF): 1.39 fold enrichment (6-mer frequency, TF over GST control)
binding signal (SPI1): 1.65 fold enrichment (6-mer frequency, TF over GST control)
binding signal (SPIB): 1.53 fold enrichment (6-mer frequency, TF over GST control)
binding signal (ELK3): 1.23 fold enrichment (6-mer frequency, TF over GST control)

ACCTGC
binding signal (FLI1): 1.37 fold enrichment (6-mer frequency, TF over GST control)
binding signal (ELK1): 1.52 fold enrichment (6-mer frequency, TF over GST control)
binding signal (GABPA): 1.39 fold enrichment (6-mer frequency, TF over GST control)
binding signal (ERG): 1.39 fold enrichment (6-mer frequency, TF over GST control)
binding signal (ELF1): 1.54 fold enrichment (6-mer frequency, TF over GST control)
binding signal (EHF): 1.67 fold enrichment (6-mer frequency, TF over GST control)
binding signal (SPI1): 1.46 fold enrichment (6-mer frequency, TF over GST control)
binding signal (SPIB): 1.39 fold enrichment (6-mer frequency, TF over GST control)
binding signal (ELK3): 1.33 fold enrichment (6-mer frequency, TF over GST control)

TGTTAA
binding signal (FLI1): 1.11 fold enrichment (6-mer frequency, TF over GST control)
binding signal (ELK1): 1.15 fold enrichment (6-mer frequency, TF over GST control)
binding signal (GABPA): 1.17 fold enrichment (6-mer frequency, TF over GST control)
binding signal (ERG): 1.11 fold enrichment (6-mer frequency, TF over GST control)
binding signal (ELF1): 1.09 fold enrichment (6-mer frequency, TF over GST control)
binding signal (EHF): 1.03 fold enrichment (6-mer frequency, TF over GST control)
binding signal (SPI1): 1.07 fold enrichment (6-mer frequency, TF over GST control)
binding signal (SPIB): 1.13 fold enrichment (6-mer frequency, TF over GST control)
binding signal (ELK3): 1.15 fold enrichment (6-mer frequency, TF over GST control)

GCTAAA
binding signal (FLI1): 1.06 fold enrichment (6-mer frequency, TF over GST control)
binding signal (ELK1): 1.12 fold enrichment (6-mer frequency, TF over GST control)
binding signal (GABPA): 1.07 fold enrichment (6-mer frequency, TF over GST control)
binding signal (ERG): 1.07 fold enrichment (6-mer frequency, TF over GST control)
binding signal (ELF1): 1.08 fold enrichment (6-mer frequency, TF over GST control)
binding signal (EHF): 1.06 fold enrichment (6-mer frequency, TF over GST control)
binding signal (SPI1): 1.16 fold enrichment (6-mer frequency, TF over GST control)
binding signal (SPIB): 1.14 fold enrichment (6-mer frequency, TF over GST control)
binding signal (ELK3): 1.04 fold enrichment (6-mer frequency, TF over GST control)
